# Efflux pump mplx – antifungal efflux pump inhibition, Nile Red retention | S. cerevisiae Candida pump triplex | inhibition, % at 10 µM | 330,000 compounds, 0.44% hits;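 active = plate passing quality check with inhibition over a set limit, or well fluorescence over plate mean plus 4 SD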;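 note: Nile Red retained in pooled yeast measured as flow cytometry median fluorescence; 0% = buffer negative control and 100% = Enniatin B positive control; higher means more Nile Red kept so more efflux inhibition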
# ALR inh – inhibitors of human sulfhydryl oxidase ALR. P55789. purified ALR, DTT oxidation, H2O2 HRP-luminol luminescence. inhibition, % (test concentration not listed). 290,000 compounds, 3.8% hits. AID 485317;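 active = mean replicate inhibition above about 79%, with every replicate also reaching it, limit read from the data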
# Target sequence (P55789 whole entry, looked up): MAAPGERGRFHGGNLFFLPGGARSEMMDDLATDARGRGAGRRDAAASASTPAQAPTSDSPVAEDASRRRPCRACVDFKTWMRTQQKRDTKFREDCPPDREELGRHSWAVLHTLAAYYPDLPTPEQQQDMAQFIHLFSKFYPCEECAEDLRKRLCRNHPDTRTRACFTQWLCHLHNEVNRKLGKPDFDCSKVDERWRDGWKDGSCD
# HDAC3 inhib – inhibitors of human histone deacetylase 3; O15379; recombinant HDAC3, fluorogenic peptide/trypsin coupled, fluorescence; inhibition, % at 8.3 µM; 320,000 compounds, 0.15% hits; in the data active = inhibition above about 26%, passing the limit was not always enough
# Target sequence (O15379 whole entry, looked up): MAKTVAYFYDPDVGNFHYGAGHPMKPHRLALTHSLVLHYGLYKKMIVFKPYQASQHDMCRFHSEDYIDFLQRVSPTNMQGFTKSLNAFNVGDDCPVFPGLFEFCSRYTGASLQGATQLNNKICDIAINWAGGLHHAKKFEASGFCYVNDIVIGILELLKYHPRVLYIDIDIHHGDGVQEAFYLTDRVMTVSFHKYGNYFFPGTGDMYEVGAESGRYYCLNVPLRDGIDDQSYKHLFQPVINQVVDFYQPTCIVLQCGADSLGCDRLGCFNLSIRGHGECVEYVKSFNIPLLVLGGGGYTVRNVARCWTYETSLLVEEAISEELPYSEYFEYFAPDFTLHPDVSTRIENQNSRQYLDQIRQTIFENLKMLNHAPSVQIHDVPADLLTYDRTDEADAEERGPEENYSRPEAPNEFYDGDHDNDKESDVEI
# Rce1 inhib – inhibitors of yeast Ras-converting enzyme; calls only; 290,000 compounds, 0.27% hits; Q03530; AID 2563; yeast membranes, quenched prenylated peptide cleavage fluorescence;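 active = fall in fluorescence gain of 50% or more versus controls, with final raw signal at or below 3038400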;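 note: plate controls were neutral control wells for no effect and wells lacking membranes for full effect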
# GRK2 inh – inhibitors of human GRK2 displacing RNA aptamer; bead flow cytometry, FAM-aptamer displacement from GRK2; inhibition of aptamer binding, % at 10 µM; 330,000 compounds, 0.59% hits;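 active = inhibition of aptamer binding above 40%, roughly 3 SD of noise, on plates passing a quality check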;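 note: median bead fluorescence of bound FAM aptamer so fluorescent compounds give negative values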
# Rtt109 Vps75 – inhibitors of Candida albicans Rtt109/Vps75 histone acetyltransferase; Q5AAJ8; purified Rtt109/Vps75, ThioGlo CoA-SH fluorescence, 4 h; inhibition, % at 34.9 µM; 330,000 compounds, 0.16% hits; AID 540336;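 active = inhibition of at least 50% in every replicate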
# * marks the source's active call; other numbers are inactive results; i = inactive; u = inconclusive; x = no result given; + = active, no number. Most compounds without a hit are left out; they make up all but 4.5% or so of the library.
SMILES,Efflux pump mplx,ALR inh,HDAC3 inhib,Rce1 inhib,GRK2 inh,Rtt109 Vps75
O=S1(=O)CC/C(=N\Nc2ccccc2)c2ccsc21,0.1,100.1*,6.4,i,0.0,6.6
FC(F)Oc1ccc(NC(=S)N2CCc3ccccc32)cc1,-0.1,8.9,4.1,i,0.0,3.0
COc1cc(/C=N/NC(=O)CNC(=O)c2ccc3c(c2)OCCO3)ccc1O,0.0,98.0*,8.4,x,3.0,10.2
CCOC(=O)c1c(C)oc2c1c1c(c3ccccc32)OCN(CCCC(=O)O)C1,-0.2,91.1*,-1.7,i,0.0,0.2
COc1ccc(/C=N/NC(=O)CSCC(=O)Nc2ccccc2)cc1,-0.1,-5.3,x,i,3.0,-2.9
COc1ccc(C(=O)N/N=C(/C)c2ccc(N3CCCCC3)cc2)cc1,0.0,92.0*,-5.3,i,0.0,9.9
CCCCc1ccc(NC(=O)CSc2nc(=O)n(CCCN3CCOCC3)c3c2CCC3)cc1,0.5,99.0*,8.7,i,0.0,6.3
CCCCCc1ccc(OCCCC[n+]2cccc(C)c2)c(CCCCC)c1,0.0,-2.2,6.5,x,0.0,72.6*
O=C(/C=C/c1ccc(OC(F)F)cc1)OCC(=O)N1CCc2ccccc21,-0.1,x,2.7,i,2.0,1.5
Cc1ccc(C)n1Cc1ccc(C(=O)O)cc1,0.1,x,-1.6,x,88.0*,-5.0
C=CCOc1cccc(/C=C\c2nc(O)c([N+](=O)[O-])c(=O)[nH]2)c1,0.0,73.6,5.7,i,2.0,-0.6
N#Cc1ccc(-c2ccc(OCC(=O)NCCCN3CCCC3=O)cc2)cc1,0.2,98.7*,-79.5,i,3.0,-6.4
CC[C@]12C(=O)N(C)C[C@H]([C@@H]3C(=O)N(C)C(=O)[C@@H]31)N2C(=O)c1ccc(Cl)c(Cl)c1,x,x,x,x,x,0.7
Cc1nnc(Nc2ccc(O)cc2)[nH]c1=O,0.2,98.7*,-0.1,i,7.0,-5.6
Cc1ccc(S(=O)(=O)N2CCCC2)cc1C(=O)NCCOc1ccccc1,0.0,1.1,3.2,x,0.0,6.8
CCCC(c1nnnn1CC1CCCO1)N1CCN(c2ccccc2)CC1 (stereo not drawn),0.1,98.2*,-5.0,i,0.0,-2.0
O=C(CCSc1ccccc1)N1CCN(c2ccccc2)CC1,0.0,90.8*,1.3,i,0.0,-4.3
Nc1nc(N2CCN(c3cccc(Cl)c3)CC2)n[nH]1,0.0,99.2*,1.6,i,1.0,6.9
COc1cc(NC(=O)c2ccc3c(SCC(=O)O)c4c(nc3c2)CCC4)cc(OC)c1OC,0.8,-4.7,5.0,i,3.0,3.1
CC(C)CN1C(=O)/C(=C/c2cccs2)NC1=S,0.1,99.2*,10.1,i,0.0,11.6
COc1ccccc1NC(=O)CSc1nnc(-c2ccccn2)n1Cc1ccco1,0.0,97.1*,-0.2,i,4.0,-4.9
O=C(Nc1cc2c3c(c1)CC(=O)N3CCC2)c1ccc(Cl)cc1,0.0,-15.1,u,i,3.0,3.6
COc1c(F)c(F)c(C(=O)O)c(Nc2cc(C)cc(C)c2)c1F,-0.1,11.1,1.2,i,0.0,-0.5
COc1ccc(S(=O)(=O)n2nc(OC(=O)c3cccs3)cc2N)cc1,0.0,74.7,95.3*,i,5.0,3.6
COc1cccc(NC(=O)CCCn2c(=S)[nH]c3ccccc3c2=O)c1,0.0,83.1*,-4.4,i,0.0,-2.9
SMILES,Efflux pump mplx,ALR inh,HDAC3 inhib,Rce1 inhib,GRK2 inh,Rtt109 Vps75
COC(=O)c1ccccc1-c1ccc(/C=N/NC(=O)c2cc3ccccc3o2)o1,0.3,0.8,-2.2,i,2.0,-5.4
O=C(NCN1CCN(c2ccccc2)CC1)c1cnccn1,0.3,97.7*,6.8,i,0.0,2.4
COc1ccccc1N1CCN(C(=O)c2oc3c(c2C)C(=O)CC(C)(C)C3)CC1,0.2,15.1,-3.1,i,1.0,0.6
CC(C)(C)c1ccc(NC(=O)c2ccc3c(c2)S(=O)(=O)c2ccccc2C3=O)cc1,-0.1,-1.1,-8.9,i,0.0,6.1
CCOc1ccc2nc(NC(=O)Cn3[nH]c(=O)c4ccccc4c3=O)sc2c1,0.0,x,x,i,0.0,0.6
CC(=O)c1ccc(OC(=O)c2ccc(Br)o2)cc1,0.0,1.6,67.0*,i,0.0,6.0
O=C(CNCC1CCCO1)Nc1ccccc1N1CCCCCC1 (stereo not drawn),0.0,98.5*,13.4,i,4.0,1.5
Cc1nn(-c2ccccc2)c(Cl)c1C(=O)NC1CCCCC1,0.0,-0.7,2.1,i,1.0,0.7
Cc1ccccc1OC(=O)n1c(=S)oc2cc(Cl)ccc21,-0.1,83.1*,0.1,i,0.0,6.6
Cc1cccc(CC(=O)N2CCCC2)c1,0.1,-8.3,0.8,i,2.0,0.0
COCCCNC(=S)NCCNc1nc2cc(C)cc(C)c2cc1C#N,0.1,51.6,-28.4,+,3.0,-50.2
O=C(c1ccc(Cl)c(S(=O)(=O)N2CCCCC2)c1)N1CCCC(C(F)(F)F)C1 (stereo not drawn),0.1,-3.7,-6.4,x,0.0,10.2
CN(N=Nc1nc[nH]c1C(=O)NN)C1CCCCC1,x,x,x,x,x,1.2
O=c1[nH]c2c(cnn2-c2ccc(Cl)cc2)c(=O)n1-c1cccc(Cl)c1,0.1,35.8,2.0,i,0.0,3.4
Cc1ccc(C)c(CNc2ccc(S(=O)(=O)N3CCCCC3)cc2)c1,0.1,1.7,-10.8,x,0.0,2.4
O=S(=O)(NCc1csc(-c2cccs2)n1)c1cccc(C(F)(F)F)c1,-0.1,-24.1,-4.2,i,2.0,9.4
Cc1occc1-c1nnc(SCC(=O)c2c(N)n(C3CC3)c(=O)[nH]c2=O)n1C,-0.1,46.6,2.8,x,1.0,1.4
COc1cc(OC)cc(-n2nnnc2SCC(=O)N2CCCC2)c1,-0.1,1.1,-1.4,i,1.0,6.5
Cc1ccc(C(=O)Cc2ccccc2)cc1,x,x,x,x,x,-1.5
CCN(CC)S(=O)(=O)c1cc(NC(=O)Cc2ccc(S(=O)(=O)N3CCOCC3)s2)ccc1Cl,x,x,x,x,x,-4.2
C[n+]1c2n(c3ccccc31)N=C(c1ccc(Br)cc1)CS2,0.1,98.7*,11.0,i,0.0,x

# High-throughput results deposited in PubChem BioAssay by several laboratories.
